Laboratory results as given in PubChem BioAssay (Tox21).
Inconclusive results are not listed. A number with no mark means an inactive call. Calls follow the shape of the full dose curve.

Assay: p53 small molecule agonists, cell-based qHTS assay with rat liver microsomes: qHTS cell viability counter screen (AID 1963580); also: nearly all actives have a fitted effect of over 45% in size
Conditions: p53RE-bla HCT-116 + rat microsomes, ATP viability, 16 h; series mostly up to 66 µM; activity change, negative = cytotoxicity: at the top concentration
From the text: National Center for Advancing Translational Sciences [NCATS]
Division of Preclinical Innovation [DPI]
U.S. Environmental Protection Agency [EPA]
National Institutes of Environmental Health Sciences [NIEHS]
National Toxicology Program [NTP]
U.S. Food and Drug Administration [FDA]
p53, a tumor suppressor protein, is activated following cellular insult, including DNA damage and other cellular stresses. The activation of p53 regulates cell fate by inducing DNA repair, cell cycle arrest, apoptosis, or cellular senescence. The activation of p53, therefore, is a good indicator of DNA damage and other cellular stresses. The CellSensor p53RE-bla HCT-116 cell line contains a stably integrated beta-lactamase reporter gene under control of the p53 response elements. The activation of the reporter gene under culture conditions can be detected by fluorescence intensity. This cell line was used to screen the Tox21 10K compound library in the condition of presence of rat liver microsomes and to identify agonists that activate the p53 signaling pathway after in vitro metabolic activation (Ooka et al., Archive of Toxicology 96:1975-1987, 2022). The cytotoxicity of the Tox21 compound library against the p53 RE-bla HCT-116 cell line was tested in parallel by measuring the intra cellular ATP content in the same wells.
Tox21 Assay Protocol Summary:
The p53RE-bla cells were dispensed at 4,000cells/3ul/well in 1536-well black-clear bottom plates. After the assay plates were incubated at 37 C, 5% CO2 incubator for 5 hours, 23 nL of compounds dissolved in DMSO, positive controls or DMSO only was transferred to the assay plate. Following compound addition, 3 uL of rat liver microsomes (Molecular Toxicology, Boone, NC) at final concentration of 0.5 mg/mL and 1uL of B-Nicotinamide adenine dinucleotide 2'-phosphate (NADPH) at final concentration of 0.5 mg/mL were transferred to the assay plate. The plates were incubated at 37 C for 16 hours. 1 uL of LiveBLAzer detection mixture was added to each well and the plates were incubated at room temperature in the dark for 2 h. Fluorescence intensity at 460 and 530 nm emission and 405 nm excitation were measured by an Envision plate reader. For cell viability readout that measures cytotoxicity, 4 ul/well of CellTiter-Glo reagent was added into the assay plates using a Flying Reagent Dispenser. After 30 min incubation at room temperature, the luminescence intensity in the plates was measured using a ViewLux plate reader.
% is scaled to controls: 0 for no effect and ±100 for the full control effect.

| Structure (SMILES) | activity change, negative = cytotoxicity |
| --- | --- |
| CC(C)CCCCCCOC(=O)c1ccc(C(=O)OCCCCCCC(C)C)c(C(=O)OCCCCCCC(C)C)c1 | 0.735% |
| CC(C)(Sc1cc(C(C)(C)C)c(O)c(C(C)(C)C)c1)Sc1cc(C(C)(C)C)c(O)c(C(C)(C)C)c1 | -5.3% [at 30.3 µM] |
| C=CC(=O)O | -0.918% [at 30.3 µM] |
| Nc1ccc(S(=O)(=O)Nc2ccnn2-c2ccccc2)cc1 | -1.12% [at 13.5 µM] |
| CC(C)CC(=O)C1C(=O)c2ccccc2C1=O | -5.54% |
| CN(C)CCCOc1nn(Cc2ccccc2)c2ccccc12 | -0.234% [at 30.3 µM] |
| CCCCCCCCCCCBr | 8.01% [at 30.3 µM] |
| CCCCCCCC[Si](OCC)(OCC)OCC | 6.79% |
| O=C(O)c1cc(C(=O)O)c(C(=O)O)cc1C(=O)O | -11.7% |
| CN1CCN(CCCN2c3ccccc3Sc3ccc(C(F)(F)F)cc32)CC1 | -1.14% [at 30.3 µM] |
| CO[Si](CCC1CCC2OC2C1)(OC)OC (stereo not given) | -3.56% |
| C=C1C[C@@]23CC[C@H]4[C@@](C)(CCC[C@@]4(C)C(=O)O[C@@H]4O[C@H](CO)[C@@H](O)[C@H](O)[C@H]4O)[C@@H]2CC[C@]1(O[C@@H]1O[C@H](CO)[C@@H](O)[C@H](O[C@@H]2O[C@H](CO)[C@@H](O)[C@H](O)[C@H]2O)[C@H]1O[C@@H]1O[C@H](CO)[C@@H](O)[C@H](O)[C@H]1O)C3 | -0.172% |
| NC1[C@H]2CN(c3nc4c(cc3F)c(=O)c(C(=O)O)cn4-c3ccc(F)cc3F)C[C@@H]12 (stereo not given in full) | -3.53% [at 30.3 µM] |
| COC(=O)CCCC(=O)O | -17.7% |
| Cc1cccc(C)c1NC(=O)c1ccc(N)cc1 | -5.87% [at 30.3 µM] |
| CC(C)(C)OC(=O)N1C[C@@H](F)C[C@H]1C(=O)O | 2.92% |
| OCCN(CCO)c1cccc(Cl)c1 | -2.97% |
| CCN(CC)CCOc1ccc(C(O)(Cc2ccc(Cl)cc2)c2ccc(C)cc2)cc1 (stereo not given) | -10.6% [at 30.3 µM] |
| O=C(O)Cc1csc(-c2ccc(Cl)cc2)n1 | -0.921% [at 30.3 µM] |
| CC(C(=O)O)c1ccc(CC2CCCC2=O)cc1 (stereo not given) | -2.57% [at 30.3 µM] |

| Structure (SMILES) | activity change, negative = cytotoxicity |
| --- | --- |
| Nc1ccc(S(=O)(=O)O)c(N)c1 | -23.5% |
| CCC(=O)OC(=O)CC | -4.49% |
| OCCC(O)CO (stereo not given) | -0.0449% |
| COc1ccc(C(=O)Nc2ccccc2)cc1[N+](=O)[O-] | -8.64% |
| CCCC[P+](C)(CCCC)CCCC | -6.49% |
| CC(=O)Oc1cc2c(s1)CCN(C(C(=O)C1CC1)c1ccccc1F)C2 (stereo not given) | -0.74% [at 30.3 µM] |
| CCN(CC)c1ccc(C=O)cc1 | 1.75% |
| CN1Cc2cc(C(=O)N3CCC(C4CCNCC4)CC3)ccc2N[C@@H](CC(=O)O)C1=O | -4.78% [at 30.3 µM] |
| CC(C)(O)c1ccccc1 | -0.156% |
| C=CS(=O)(=O)O | 9.06% |
| NCC1CCC(C(=O)Oc2ccc(CCC(=O)O)cc2)CC1 (stereo not given) | 2.2% [at 30.3 µM] |
| CC(C)CCCCCCc1ccc(OCCOCCO)cc1 | -3.29% |
| CCCCC(CC)COC(=O)c1ccccc1O (stereo not given) | 2.18% [at 30.3 µM] |
| CC(C)C(=O)OCc1ccccc1 | 1.12% |
| CC(C)(O)CCCC1=CCC(C=O)CC1 (stereo not given) | 1.21% |
| O=C(OCCN1CCOCC1)c1cccnc1Nc1cccc(C(F)(F)F)c1 | 5.49% [at 30.3 µM] |
| C/C=C(\C)C(=O)OCCc1ccccc1 | -3.68% |
| C/C(=C\C(C)CC(C)CC(C)C)C1CC(=O)OC1=O (stereo not given) | -8.47% |
| C=Cc1ccccc1 | -7.44% |
| CCOC(=O)N1CCC(Nc2ccc(Cl)cc2N)CC1 | -1.09% [at 30.3 µM] |
